Source: PubChem BioAssay
Nrf2 ARE act: activates Nrf2 signaling. actives 0.31% (n = 410,000). AREc32 ARE-luciferase reporter (MCF7-derived line), luminescence, 24 h. Potency, µM (top dose mostly 46.1 µM), without a hit: at the top dose activation, actives largely listed as activators. AID 624171; note: % of control where 0% means no effect; nearly all actives have a fitted effect of over 65% in size
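Luminescent ARE reporter assay in AREc32_Fluc cells: overnight plating at 37 deg C, 24 hr compound incubation, Steady-Glo added, 30 min RT before reading.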
ATXN2 expr inh: inhibitors of ATXN2 expression. HEK-293 ATXN2-luciferase reporter, luminescence, 24 h. Potency, µM (top dose mostly 57 µM), without a hit: at the top dose activity change, negative = inhibition, actives largely listed as inhibitors. actives 0.72% (n = 360,000); note: % is set by controls: 0 for no effect and ±100 for the full control effect; nearly all actives have a fitted effect of over 55% in size
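ATXN2-luciferase reporter cells (luciferase flanked by upstream and downstream ATXN2 gene portions) were treated 24 h at 37 °C with compounds at up to 57 uM. SteadyGlo luminescence gave expression; GF-AFC fluorescence gave viability.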
Nrf2 block: Nrf2 pathway inhibition | actives 2.1% (n = 360,000) | A549 ARE-Fluc reporter, luciferase luminescence, 18-24 h | AID 504444 | Potency, µM (doses to about 46 µM), for the others: at the top dose activity change, negative = inhibition, actives largely listed as inhibitors; note: % is set by controls: 0 for no effect and ±100 for the full control effect; nearly all actives have a fitted effect of over 60% in size
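A549 ARE_Fluc cells, 5000/well, 5% FBS OPTI-MEM; compounds in dose-response, 18-24 h at 37 °C/5% CO2; CellTiter-Fluor viability read (Ex 405/Em 525), then BugLite luciferase luminescence = Nrf2 activity.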
A549 tox: A549 cytotoxicity, counter-screen for Nrf2 inhibitors. A549 ARE-Fluc cells, CellTiter-Fluor viability, 18-24 h. Potency, µM (series often up to 46 µM), inactives show at the highest dose activity change, negative = cytotoxicity, actives largely listed as inhibitors. actives 0.16% (n = 390,000); note: % is set by controls: 0 for no effect and ±100 for the full control effect
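A549 ARE-Fluc cells in 5% FBS OPTI-MEM, 5000 cells/well, rested 2 h then exposed to compounds in concentration-response for 18-24 h at 37 °C. Viability by CellTiter-Fluor fluorescence (Ex 405/Em 525) after 30 min; luciferase luminescence (BugLite, 15 min, RT) read afterwards.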
S2 tox: reduces viability in counter-screen for ATXN expression inhibitors. S2 cells (HEK-293 line with an ATXN2-luciferase reporter) viability, CellTiter-Fluor protease fluorescence, 24 h. Potency, µM (titrated, usually from 56.7 µM), usual class: cytotoxic. actives 0.49% (n = 400,000). AID 651635; note: nearly all actives have a fitted effect of over 40% in size
An asterisk follows results filed as active; i = inactive; ? = inconclusive; / = no result given; [ ] = remark or other dose. Only some compounds are listed: those with a hit (about 2.9% of all), similar ones and a draw of the others. Calls come from the whole dose curve; as a rule, active = well fitted curve in the direction sought with a large enough effect; inconclusive = small, poorly fitted or top-dose-only effect, or another doubt; inactive = no such curve, though single readings can be large; an effect the other way counts as inactive or inconclusive. Potency is the fitted concentration of half-maximal effect.

SMILES	Nrf2 ARE act	ATXN2 expr inh	Nrf2 block	A549 tox	S2 tox
O=c1cc(N2CCCCC2)c(-c2ccccc2)nn1Cc1ccc(Cl)cc1	0%	-34%	?	?	i
Cc1ccc(NC(=O)c2ccc([N+](=O)[O-])o2)cc1C	?	-11%	-7%	?	?
Cc1ccc(CCS(=O)(=O)c2ccc(C(C)(C)C)cc2)cn1	-1%	-8%	8.2µM*	-4%	i
O=C(NN1CCOCC1)c1cnn2c(C(F)F)cc(-c3ccccc3)nc12	0%	-34%	10%	-1%	?
CC1=C(C(=O)N(C(C)C)C(C)C)CC(CC(=O)NC2CCCC2)C(=O)N1CCCN1CCCC1=O (stereo unspecified)	0%	3%	/	/	i
COc1ccc(S(=O)(=O)Nc2cccc(C(C)=O)c2)cc1Br	5%	-17%	?	2%	i
O=C(Nc1ccc(S(=O)(=O)N2CCN(Cc3ccccc3)CC2)cc1)c1cnccn1	0%	-21%	4.1µM*	-13%	i
Cc1cc(C(=O)COC(=O)c2cccc(O)c2)c(C)n1C1CC1	-2%	?	13µM*	-1%	i
O=C(c1cc2c(Cl)nc3ccccc3c2s1)N1CCCCC1	6%	26%	7%	-4%	i
Cc1ccc(S(=O)(=O)Nc2ccc(N3CCOCC3)cc2)cc1[N+](=O)[O-]	-1%	-25%	-9%	-1%	i
Cc1ccc(S(=O)(=O)NC(C)(C)C)cc1C(=O)OC(C)C(=O)NC1CC1 (stereo unspecified)	0%	6%	-20%	0%	?
O=C(Nc1cccc(S(=O)(=O)NC2=NCCC2)c1)c1cc(-c2ccco2)nc2ccccc12	10µM*	0%	3%	?	i
COc1cccc(CNC(=O)c2ccc(-c3nc(CS(=O)(=O)c4ccccc4)c(C)o3)cc2)c1	0%	-16%	23µM*	7%	i
COc1ccc(C)cc1NC(=O)CSc1nnnn1C1CCCC1	0%	3%	3%	4%	i
COC(=O)c1ccc(Oc2nc(Nc3ccc(C)c(C)c3)nc(N(C)C)n2)cc1	0%	-29%	?	-20%	i
Cc1ccc(CCNC(=O)C2CCN(S(=O)(=O)c3ccc4c(c3)NC(=O)C(C)S4)CC2)cc1 (stereo unspecified)	3%	?	16µM*	-25%	?
CCCCCCCC[n+]1c(C)n(-c2ccccc2)c2ccc(NC(C)=O)cc21	0%	-15%	12µM*	-12%	i
CC(C)OC(=O)c1cccc2c1C(=O)c1ccccc1-2	11µM*	42%	22%	13%	i
COc1ccc(C(=O)NNC(=S)NC(=O)c2cc(-c3ccccc3)nc3ccccc23)cc1	21%	6%	18µM*	?	i
[O-][n+]1onc2c1CCc1c-2nn(-c2ccccc2Cl)[n+]1[O-]	?	28µM*	?	-3%	?
CCn1c(=O)c([N+](=O)[O-])c(N2CCSCC2)c2ccccc21	0%	-2%	16µM*	-8%	i
Cc1ccc(C)c(NC(=O)CCc2nc(-c3ccc(C(C)(C)C)cc3)no2)c1	0%	?	?	0%	?
CCCCNC(=S)Nc1ccc([N+](=O)[O-])cc1	2%	-20%	18µM*	?	i
COc1ccccc1-c1cnc(C(O)c2ccc(C)c(F)c2)[nH]1 (stereo unspecified)	1%	2%	/	/	i
COCCCN(C(=O)c1ccc2ccccc2n1)c1c(N)n(Cc2ccccc2)c(=O)[nH]c1=O	4%	/	27%	5%	i
SMILES	Nrf2 ARE act	ATXN2 expr inh	Nrf2 block	A549 tox	S2 tox
O=C(Nc1cccc(S(=O)(=O)NC2=NCCCCC2)c1)c1ccc(Cl)cc1	0%	-14%	15µM*	-20%	?
Cc1c(Cl)cccc1NC(=S)NCCC(c1ccccc1)c1ccccc1	0%	0%	?	-22%	i
CC1CN(CC(=O)Nc2cccc(C(=O)Nc3cccc(C(F)(F)F)c3)c2)CC(C)O1 (stereo unspecified)	2%	-15%	16µM*	-22%	i
Cc1ccc(C(C(=O)NC2CCCCC2)N(Cc2ccccc2)C(=O)Cc2c[nH]c3ccccc23)o1 (stereo unspecified)	0%	?	?	?	?
Cc1ccsc1/C=N/NC(=O)C(O)c1ccccc1 (stereo unspecified)	0%	4%	1%	-3%	i
CC(=O)c1cccc(NC(=O)Nc2c(C)n(C)n(-c3ccccc3)c2=O)c1	3%	7%	12%	-5%	i
Cc1nc(Nc2cnc(/C=C/c3cc(C(=O)Nc4cccc(C(F)(F)F)c4)ccc3C)cn2)cc(N2CCNCC2)n1	-2%	16µM*	?	-17%	i
NNc1ncnc2scc(-c3ccc(Cl)cc3)c12	3%	16µM*	-17%	1%	i
CCOC(=O)C1=C(C)N=c2s/c(=C\c3ccc(O)c([N+](=O)[O-])c3)c(=O)n2C1c1ccccc1OC (stereo unspecified)	0%	?	-11%	-25%	?
CC(C)(C)OC(=O)[C@H](Cc1ccccc1)NC(=O)c1[nH]cnc1C(=O)Nc1cccc(Cl)c1	-3%	?	?	-14%	32µM*
O=c1[nH]nc(CNc2cccc(C(F)(F)F)c2)c2ccccc12	3%	/	13µM*	0%	i
COc1ccc(C(=O)/C(=C/O)N=Nc2ccc(F)cc2)cc1	6%	?	19%	-10%	22µM*
CCCCOc1ccc(C(=O)Nc2ccncc2)cc1	4%	2%	9.2µM*	-8%	i
COC(=O)c1nn(-c2ccccc2)c(Cl)c1/C=N/OCc1c(Cl)cccc1Cl	0%	/	6%	12%	i
CC(C)CNC(CC(=O)Nc1cccc([N+](=O)[O-])c1)C(=O)O (stereo unspecified)	-1%	8%	0%	-2%	i
CC1(C)CC(=O)c2cc(N=C/C(C(=O)c3ccccc3)=C(\O)c3ccccc3)c(=O)oc2C1	11µM*	/	11%	2%	i
Cc1cc(C)cc(OCC(O)CN2CCC(CN3C(=O)c4cccc5cccc(c45)C3=O)CC2)c1 (stereo unspecified)	-1%	20µM*	18µM*	?	/
O=C(/C=C/c1ccc2c(c1)OCO2)c1ccc[nH]1	?	75%	?	2%	i
CSc1ncc(C(=O)Nc2ccccc2)cn1	3%	-28%	-10%	8%	i
COc1ccc(-c2cn(-c3ccccc3)c3[n+]2CCS3)cc1	2%	-36%	2.6µM*	-12%	?
COc1cc2c(cc1OC)C(COc1ccc3c(C)cc(=O)oc3c1)N(C(=O)c1cc(Cl)ccc1OC)CC2 (stereo unspecified)	1%	6%	-3%[9.27 µM]	-17%	i
COc1ccc(/C=N/NC(=O)c2ccc3ccccc3c2)cc1OS(=O)(=O)c1ccc(NC(C)=O)cc1	0%	-24%	12µM*	-28%	i
COc1ccc(NC(=O)Nc2nc3ccccc3s2)cc1	5%	72%	?	?	i
CCN(CC)S(=O)(=O)c1ccc2c(c1)N(CC(=O)NCCCN1CCN(c3cc(C)ccc3C)CC1)C(=O)CO2	0%	32µM*	/	-22%	16µM*
O=C(O)C1CCc2sc3[nH]c(=S)n(-c4ccccc4)c(=O)c3c21 (stereo unspecified)	0%	7%	11%	2%	i
O=C(NCC1COc2ccccc2O1)C1CCN(S(=O)(=O)c2ccc(Cl)cc2)CC1 (stereo unspecified)	-1%	/	?	0%	i
Cc1ccccc1OCCNc1cc(N2CC(C)NC(C)C2)ccc1[N+](=O)[O-] (stereo unspecified)	-5%	?	-7%	-18%	24µM*
